Measured values from PubChem BioAssay AID488966 (Southern Research Specialized Biocontainment Screening …, 2010).
Where “and” joins values, the source holds several entries; their conditions need not be identical. Identical values can stand only once. Among all 340,000 compounds or so, about 55 (0.02%) were called active.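 Rule for the calls: active = phage lysis inhibition, versus mean bacterial control, above a set limit; inconclusive = no clear call, values can overlap the other calls; inactive = the rest.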 A selection follows. Results with a measured potency or affinity are listed apart.

assay: protection from phage-mediated lysis, alamar blue read-out – E. coli UTI89, K1F phage, bacterial capsule biogenesis inhibitors (AID 488966); conditions: 2 h; inhibition: at 100 µM, hits give high values unless noted; series mostly up to 300 µM;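 note: capsule biogenesis inhibitors block K1F phage lysis so surviving cells raise fluorescence; higher fluorescence means more inhibition of phage lysis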

inhibition, inactive:
CC(C)OCCCNC(=O)c1cc(-c2cccs2)nc2ccccc12 0.22%, CC1(C(=O)O)CCC(C(=O)Nc2ccccc2)C1(C)C (configuration not stated) 0.32%, COc1ccc(NC(=O)C2CCC(C)(C(=O)O)C2(C)C)cc1 (configuration not stated), CC(=O)c1ccccc1OCCCOc1cccc2cccnc12 0.48%, O=C(Nc1ccc(Br)cc1)c1ccc2ncsc2c1, O=C(Nc1ccc(F)cc1)c1ccc2ncsc2c1 0.29%, O=C(O)c1cc(-c2ccccc2)nn1CC1CC(c2cccnc2)=NO1 (configuration not stated) 1.3%, O=C(NCc1ccccc1)C1CCCN(S(=O)(=O)c2ccc(Br)cc2)C1 (configuration not stated) 1.64% [at 50 µM, hits give high values], CC(C)(C)c1ccc(OCC(O)CN(CCO)CC(O)Cn2ccc3ccccc32)cc1 (configuration not stated) 0.2%, CC1(c2ccccc2)NC(=O)N(NC(=O)CSc2n[nH]c(N)n2)C1=O (configuration not stated) 0.72%, COc1ccc(S(=O)(=O)N2CCN(c3ccccc3OC)CC2)cc1 0.03%, Cc1ccc(C)c(NC(=O)COC(=O)CCc2ccc(S(=O)(=O)N3CCOCC3)cc2)c1 -0.17%, CC(=O)Nc1cccc(-c2nnc(SCC(=O)N3CCCCC3)n2C)c1 0.94%, Cc1ccc(NC(=O)CCC(=O)NNC(=O)COc2cccc3ccccc23)c(C)c1 -0.27%, COc1ccccc1OCC(O)CN1CCN(CC(=O)Nc2c(C)cccc2C)CC1 (configuration not stated) 3.11% and 2.01%, CC(C)NC(=O)COc1cccc2ccccc12 1.21%, Cc1cc(C)c(NC(=O)COc2nncc3ccccc23)c(C)c1 -1.44%, CC(CCc1ccccc1)NC(=O)CN1CCOc2ccccc21 (configuration not stated) 0.85%, CSc1ccc(CN(C)CC(=O)Nc2ccc(NC(C)=O)cc2)cc1 -0.1%, COc1ccc(-c2nc(NCCCN(C)C)c3ccccc3n2)cc1 5.55%, CCN(CC)CCCNc1nc(-c2ccccc2)nc2ccccc12 0.145% [at 50 µM, hits give high values], O=C(O)CCCC(=O)Nc1cccc(C(=O)Nc2ccccc2C(=O)O)c1 1.41%, O=C1c2ccccc2C(=O)c2c(Nc3ccc(CCO)cc3)ccc(O)c21 -1.03% [at 50 µM, hits give high values], O=C1c2cccc(NCCCNCCO)c2C(=O)c2cccc(NCCCNCCO)c21, N=C(N)SCCc1cnc[nH]1 1.68%, Cc1cccc(CSC(=N)N)c1 7.29%, O=c1c(Cl)c(NS(=O)(=O)c2ccccc2)cnn1-c1ccccc1 0.1%, CCOC(=O)C1CCN(C(=O)CN(c2ccc3c(c2)OCO3)S(C)(=O)=O)CC1 0.52%, CN(C)CCN(C(=O)c1ccc2c(c1)OCCO2)c1nc2ccc(Cl)cc2s1 3.17% [at 50 µM, hits give high values], O=C(O)CCC(=NNC(=O)c1cccc(S(=O)(=O)N2CCCCC2)c1)c1ccccc1 0.71% [at 50 µM, hits give high values], Cc1noc(/C=C/c2ccccn2)c1[N+](=O)[O-] 0.12%, CCOc1cc(C2NC(=O)c3ccccc3O2)ccc1OC(C)C (configuration not stated) 2.06%, CCN1C(=O)N[C@@H](c2cccc(C(F)(F)F)c2)[C@@H](C(=O)OC)[C@H]1C 0.13%, CCCOc1ccc(C(=O)O)cc1 -0.2%, O=C(Oc1coc(CSc2nnc(NC(=O)C3CC3)s2)cc1=O)c1ccccc1 4.85%, COc1ccc(C(=O)OCC(=O)NC(C)CCc2ccccc2)cc1OC (configuration not stated) -0.14%, COC(=O)/C=C/C(=O)Nc1ccc(O)c(Cl)c1 -2.78%, COc1ccc(CCNC(=O)C23CCC(C)(C(=O)O2)C3(C)C)cc1OC (configuration not stated) 1.58% [at 50 µM, hits give high values], COc1cc(C2NC(=S)NC3=C2CCc2ccccc23)cc(OC)c1OC (configuration not stated) 0.64% [at 50 µM, hits give high values], O=C(NN=Cc1ccccc1O)C(O)(c1ccccc1)c1ccccc1 -1.49%, Cc1ccc(CC(NC(=O)c2ccccc2)C(=O)NC(CC(C)C)C(=O)O)cc1 (configuration not stated) 0.84%, Cc1cccc2c1nc(-c1ccccc1)n1nnnc21 -2.7%, Cc1c(N(C(=O)Nc2ccccc2)C2=NCC(C)S2)c(=O)n(-c2ccccc2)n1C (configuration not stated) 0.11%, CCOc1ccc(NC(=S)N2CCCC2)cc1 0.16%, O=C(NCc1cc([N+](=O)[O-])ccc1O)c1cccnc1Sc1ccc(Cl)cc1 7.97%, COc1ccc(C[C@@H]2CN3C(=NC[C@@H]3Cc3ccc(O)cc3)N2C[C@H](C)NC(=O)CCC2CCCCC2)cc1 0.18%, COc1ccc(NS(=O)(=O)c2cccc(C(=O)NCCCN3CCOCC3)c2)cc1 1% [at 50 µM, hits give high values], Clc1ccc(-n2nnnc2-c2cnc3ccc(Cl)cc3c2-c2ccccc2)cc1 0.85%, CS(=O)(=O)N(CC(=O)NN=C1CCCCCC1)c1ccc(Oc2ccccc2)cc1 0.37%, COc1cccc(C2C3=C(CC(C)(C)CC3=O)Nc3cc4c(cc32)OCO4)c1 (configuration not stated) 2.26%, CCc1cc2cc(C)cc(C)c2nc1SCC(=O)Nc1cc(C)on1 0.23%, COc1ccc(NC(=O)CN2C(=O)/C(=C3\SC(=S)N(CCC(=O)O)C3=O)c3ccccc32)cc1 1.3% [at 50 µM, hits give high values], O=c1[nH]c2ccccc2c2ccc(Cl)cc12 -0.77%, Cc1cc(C)c2c3c(oc2n1)C(=O)N(c1cccc(Cl)c1)CC(=O)N3 0.63%, COC(=O)c1sccc1NC(=O)Nc1cccc(Cl)c1Cl 0.2%, C/C(=N\NC(=O)C(O)c1ccccc1)c1ccc(Cl)cc1 (configuration not stated) 0%, CC(C)Nc1nc(SCC(=O)Nc2ccccc2)nc(N2CCOCC2)n1 -0.955% [at 50 µM, hits give high values]
